Screening results: PubChem BioAssay, several laboratories
In the library only some 1.3% were active in any assay of this set; here they are far more common.
UGM FP inh = blocks M. tuberculosis UGM enzyme | P9WIQ1 | purified UGM, fluorescence polarization probe displacement | inhibition, % at 10 µM | actives 0.06% (n = 320,000) | AID 504406; in the data active means inhibition above about 10%, passing the limit was not always enough; inconclusive means no clear call, values can overlap the other calls
Rv3671c protease = inhibitors of M. tuberculosis serine protease Rv3671c. P9WHR9. inhibition, % at 5.96 µM. actives 0.048% (n = 320,000); in the data active means inhibition above about 38%;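 further: extracellular domain of Rv3671c used as enzyme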
Target sequence (P9WHR9 whole entry, looked up, the tested form may be a part): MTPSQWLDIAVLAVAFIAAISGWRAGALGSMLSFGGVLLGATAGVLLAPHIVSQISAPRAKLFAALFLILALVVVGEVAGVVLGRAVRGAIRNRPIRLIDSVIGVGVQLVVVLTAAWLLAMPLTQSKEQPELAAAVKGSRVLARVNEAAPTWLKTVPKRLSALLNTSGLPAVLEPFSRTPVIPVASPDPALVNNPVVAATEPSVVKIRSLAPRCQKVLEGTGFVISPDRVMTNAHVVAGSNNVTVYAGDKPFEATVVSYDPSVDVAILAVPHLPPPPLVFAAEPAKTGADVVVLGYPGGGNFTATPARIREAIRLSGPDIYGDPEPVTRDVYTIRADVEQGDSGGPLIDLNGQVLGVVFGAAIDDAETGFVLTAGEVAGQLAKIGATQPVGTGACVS
PrP UTR inh = inhibition of PrP 5' UTR reporter expression | cell-based PrP 5' UTR mRNA reporter, plate reader | inhibition, % (test concentration not listed) | actives 0.35% (n = 340,000) | AID 488862; in the data active means inhibition above about 52%
FadD28 binding = inhibitors of Mycobacterium tuberculosis FadD28 bisubstrate binding; FadD28 bisubstrate probe binding, fluorescence polarization; inhibition, % at 12.5 µM; actives 0.22% (n = 360,000); AID 588549; in the data active means inhibition above about 8.5%, passing the limit was not always enough; inconclusive means no clear call, values can overlap the other calls
RecA intein inh = Mtb RecA intein splicing inhibition; cell-free RecA intein splicing, fluorescence; AID 2221; P9WHJ3; inhibition, % (concentration not given with the values); actives 0.75% (n = 290,000); in the data active means inhibition above about 30%; inconclusive means no clear call, values can overlap the other calls
BJeLR viability = BJeLR cell viability loss. BJeLR (HRASV12) viability, CellTiter-Glo ATP luminescence, 48 h. inhibition, % (test concentration not listed). actives 0.17% (n = 300,000); in the data active means inhibition above about 50%; inconclusive means no clear call, values can overlap the other calls
GFP chromo cs = counter-screen GFP chromophore formation inhibition; shares compounds with RecA intein inh; cell-free GFP chromophore formation, fluorescence; EC50, µM; actives 83% (n = 2,100); call rule not given here
Hits are given with their value; i = inactive; ? = inconclusive; nt = not tested or not shown.

SMILES | UGM FP inh | Rv3671c protease | PrP UTR inh | FadD28 binding | RecA intein inh | BJeLR viability | GFP chromo cs
CCOC(=O)CSc1ccc2ccccc2n1 | i | i | i | i | i | i | nt
CC1CN(S(=O)(=O)c2cccc(C(=O)NCCCn3ccnc3)c2)CC(C)O1 (configuration not stated) | i | i | i | i | i | i | nt
Nc1c(C(=O)O)ccc2c1C(=O)c1ccccc1C2=O | i | i | i | i | i | i | nt
CCOC(=O)c1ccccc1Nc1cn(C(C)=O)c2ccccc12 | i | i | i | i | i | i | nt
Cc1ccc(CN=Cc2[nH]c3ccc(Br)c(Cl)c3c2O)cc1 | i | i | i | i | 75 | i | 4.8
O=C(CCl)NN=C(c1ccccc1)c1ccccc1 | i | i | i | i | 59 | i | 26
COC(=O)c1ccc(Cn2cnc3c(Cl)ncnc32)cc1 | nt | nt | i | i | nt | nt | nt
COc1cc(C(c2c(C)[nH][nH]c2=O)c2c(C)[nH][nH]c2=O)ccc1OS(=O)(=O)c1ccc(C)cc1 | i | i | i | i | 98 | i | 0.44
COc1cc(C(c2c(C)[nH][nH]c2=O)c2c(C)[nH][nH]c2=O)cc(Cl)c1O | i | i | i | i | 88 | i | 0.74
COCC(C)NC(=O)CCS(=O)(=O)c1nc(-c2ccc(OC)cc2)cc(C(F)(F)F)n1 (configuration not stated) | i | i | i | i | 33 | i | 35
O=C(Nc1ccc(Cl)c(Cl)c1)Nc1ccccc1NS(=O)(=O)c1cccs1 | i | i | i | i | 31 | i | i
Cc1cc(C)c(S(=O)(=O)/N=C2\C=C(Nc3ccc(C(=O)O)cc3)C(=O)c3ccccc32)c(C)c1 | i | i | i | ? | 95.8 | i | 0.871
O=CN1CCN(C(=O)c2cccc([N+](=O)[O-])c2)CC1 | i | i | i | i | i | i | nt
Cc1ccc(S(=O)(=O)N(C(=O)c2ccncc2)c2ccc(OC(=O)c3ccncc3)c3ccccc23)c(C)c1 | i | i | i | i | 98.2 | i | i
COc1cc(C(c2c(C)[nH][nH]c2=O)c2c(C)[nH][nH]c2=O)cc(OC)c1OC | i | i | i | i | 96 | i | 0.51
Oc1c(C=NCc2ccc(F)cc2)[nH]c2ccc(Br)c(Cl)c12 | i | i | nt | nt | 43 | i | 6.1
ClCc1nnc(-c2cc3c(s2)CCCC3)o1 | nt | nt | i | i | 39.4 | i | 27.6
COc1ccc(N2CCN(C(=O)c3ccc4c(c3)CC(c3ccccc3)OC4=O)CC2)cc1 (configuration not stated) | nt | nt | i | i | nt | nt | nt
CCOC(=O)c1cnc2ccc(C)cc2c1Sc1ccccc1 | i | i | i | i | 63 | i | 38
CN(C)c1ncc(C2=C(Cl)C(=O)C(N3CCCC3)=C(Cl)C2=O)s1 | i | i | i | i | 60 | i | 4.4
CC(=O)Nc1nnc(CSCc2ccccc2F)s1 | i | i | i | i | i | i | nt
CCOC(=O)C1(C(=O)OCC)COC(=O)C1CN1Cc2cc3ccccc3nc2C1 (configuration not stated) | nt | nt | nt | i | nt | nt | nt
Cn1c2ccccc2c(=O)c2ccc(C#CC3(N)CCCCC3)cc21 | i | i | i | i | i | i | nt
Cc1ccc(S(=O)(=O)N(C(=O)c2ccncc2)c2ccc(OC(=O)c3ccncc3)c3ccccc23)cc1 | i | i | i | i | 47.1 | i | 0.747
CN1CCN(Cc2cc(C(C)(C)C)c(O)c(C(C)(C)C)c2)CC1 | i | i | i | i | i | i | nt
SMILES | UGM FP inh | Rv3671c protease | PrP UTR inh | FadD28 binding | RecA intein inh | BJeLR viability | GFP chromo cs
CCN(CC)C1=CC2=CC(=C(C#N)C#N)CCC2CC1 (configuration not stated) | i | i | i | i | i | nt | nt
CCCC1C(C#N)=C(N)Oc2n[nH]c(C(C)(C)C)c21 (configuration not stated) | i | i | i | i | 74 | i | 1.7
CN1c2ccccc2C(C)(C)C12C=Nc1c(ccc3ccccc13)O2 (configuration not stated) | i | i | i | i | 79 | i | 25
Nc1nonc1-c1noc(-c2ccccc2)n1 | i | i | i | i | i | i | nt
O=c1cc(-c2c(F)c(F)c(F)c(F)c2F)oc2c(F)c(F)c(F)c(F)c12 | i | i | nt | nt | 86 | i | 13
O=C(c1ccc2c(c1)OCO2)N1CCC2(CC1)Oc1ccc(F)cc1C(=O)C21CC(c2cccnc2)=NO1 (configuration not stated) | i | i | i | i | i | i | nt
Cc1cc(O)c(C(C)C)cc1N=Cc1ccccc1O | i | i | i | i | 51 | i | 15
Cc1cc(C)c(S(=O)(=O)Nc2cc(SCC(=O)O)c(O)c3ccccc23)cc1C | i | i | nt | nt | 97 | i | 0.87
CN(C)C(=O)N1CCc2ccc([N+](=O)[O-])cc21 | nt | nt | nt | i | nt | nt | nt
CCc1ccc(S(=O)(=O)/N=C2\C=CC(=O)c3ccccc32)cc1 | i | i | nt | nt | 93.4 | nt | 1.66
COc1cccc(NC(=O)/C=C/c2ccc(S(=O)(=O)N3CCOCC3)cc2)c1 | i | i | i | i | nt | nt | nt
COc1ccc(NC(=O)Nc2c(O)ccc3ccccc23)cc1 | i | i | i | ? | 59 | i | 15
CN1CCN(Cc2nc3ccccc3c(=O)n2CC#N)CC1 | i | i | i | i | i | i | nt
O=C1C(Cl)=C(N2CCOCC2)C(=O)N1c1ccccc1Cl | i | i | i | i | 86 | i | 5.6
CC1=C(C(N)=O)C(c2cccs2)n2nc(-c3cccc(Cl)c3)nc2N1 (configuration not stated) | i | i | i | i | i | i | nt
Nc1ccc2c(c1)C(=O)CCC2 | nt | nt | nt | i | nt | nt | nt
N#Cc1ccc(-n2c(-c3ccccc3)nnc2-c2ccccc2)cc1C#N | i | i | i | i | 50 | i | 17
Clc1ccc2nc(N3CCCCC3)[nH]c2c1 | i | i | i | i | i | i | nt
COc1cc(C2c3cc4c(cc3OC(NNC(N)=S)C2C)OCO4)cc(OC)c1OC (configuration not stated) | nt | nt | i | i | nt | nt | nt
N#Cc1ccc(-c2nc3c4ccccc4ccn3c2Cc2cccc(Cl)c2)cc1 | nt | nt | nt | i | nt | nt | nt
Cc1ccc(N(C(=O)CCl)C(C(=O)NC2CCCCC2)c2cccnc2)cc1C (configuration not stated) | i | i | nt | nt | 71.6 | 101.2 | 2.57
CN(CCc1cnn(C)c1)C(=O)C1CCC(=O)N(CC2CCCCC2)C1 (configuration not stated) | i | i | i | i | 46 | i | i
CCOC(=O)CN1C(=O)N[C@@H](c2ccco2)C(C(=O)OC)=C1C | i | i | i | i | i | i | nt
CC(C)(C)c1[nH]nc2c1C(c1ccco1)C(C#N)=C(N)O2 (configuration not stated) | i | i | i | i | 41 | i | 2.8
Cc1ccc(-c2[nH]nc3c2C(C)C(C#N)=C(N)O3)cc1 (configuration not stated) | i | i | i | i | 88 | i | 0.5
